{"source": "PubChem BioAssay AID1117264", "about": "(The Scripps Research Institute Molecular Screening Center, 2014)", "note": "Screen size: about 89,000 compounds; about 440 (0.49%) were called active. For the sample, actives were picked, then their nearest neighbours and some compounds at random. Values without a mark were called inactive.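 The calls were made as follows: active = inhibition above the mean inhibition across all screened compounds plus 3 SD (cut at about 11% in these data); inactive = the rest.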"}
{"biological_target": "RNA-editing ligase 1, mitochondrial (Trypanosoma brucei brucei) (UniProt P86926)", "sequence (P86926 whole entry, looked up)": "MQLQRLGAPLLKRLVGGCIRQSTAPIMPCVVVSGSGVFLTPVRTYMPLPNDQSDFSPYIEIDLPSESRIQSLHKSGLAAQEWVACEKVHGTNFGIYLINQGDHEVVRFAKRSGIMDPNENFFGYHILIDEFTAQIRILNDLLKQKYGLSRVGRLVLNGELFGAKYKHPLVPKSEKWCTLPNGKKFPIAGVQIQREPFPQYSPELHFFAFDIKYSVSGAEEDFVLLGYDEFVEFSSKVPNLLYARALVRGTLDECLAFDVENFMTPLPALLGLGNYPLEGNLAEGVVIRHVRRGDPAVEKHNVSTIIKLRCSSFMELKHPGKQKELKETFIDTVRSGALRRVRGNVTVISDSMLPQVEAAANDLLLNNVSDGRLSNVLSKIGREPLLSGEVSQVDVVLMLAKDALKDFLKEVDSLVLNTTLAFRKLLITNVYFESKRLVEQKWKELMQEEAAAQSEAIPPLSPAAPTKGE", "test": "TbREL1 RNA ligase inhibitors, primary screen, biochemical, FRET fluorescence (AID 1117264);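 also: 0% = plate median of test wells and 100% = NSC42067 control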", "details": "TbREL1 RNA ligation, at 9.66 µM, stronger effect = higher value"}
{"smiles": "O=C(CSc1nnc(COc2ccccc2)n1Cc1ccco1)c1ccc2ccccc2c1", "inhibition": "2.5%"}
{"smiles": "Cc1cccc(NC(=S)N2CCCC(c3nc4ccccc4[nH]3)C2)c1", "note": "(configuration not stated)", "inhibition": "-6.41%"}
{"smiles": "COc1ccccc1-n1cnc2cc(NS(=O)(=O)c3ccccc3)ccc21", "inhibition": "0.63%"}
{"smiles": "COc1ccc(Br)c(Cn2c(C)c(C(=O)NCc3cccs3)sc2=O)c1", "inhibition": "2.25%"}
{"smiles": "Nc1c(Cl)cc(-c2csc(N3CCCC3c3nc4cc(Cl)c(Cl)cc4n3CCOCCO)n2)cc1Cl", "note": "(configuration not stated)", "inhibition": "-4.69%"}
{"smiles": "COC(=O)C1=C(C)N(Cc2cccc(C(F)(F)F)c2)C(=NCc2cccc(C(F)(F)F)c2)NC1c1ccccc1C(F)(F)F", "note": "(configuration not stated)", "inhibition": "17.6% (active)"}
{"smiles": "CCOc1ccc(C(=O)CCC(=O)Nc2ccncc2)cc1", "inhibition": "-0.23%"}
{"smiles": "CC(C)(C)OC(=O)c1c(N)n(CCCN2CCCC2=O)c2nc3ccccc3nc12", "inhibition": "-0.01%"}
{"smiles": "O=C(Nc1cccnc1)c1cccc(S(=O)(=O)N2CCCC2)c1", "inhibition": "3.63%"}
{"smiles": "CSCCC(NC(=O)COc1ccccc1)C(=O)Nc1ccc(C)cc1", "note": "(configuration not stated)", "inhibition": "-0.75%"}
{"smiles": "COc1ccc(OC)c(NC(=O)c2cccc(S(=O)(=O)N3CCN(C(C)=O)CC3)c2)c1", "inhibition": "-0.85%"}
{"smiles": "Cc1cc(NC(=O)C(C)N2C(=O)c3ccccc3S2(=O)=O)no1", "note": "(configuration not stated)", "inhibition": "3.27%"}
{"smiles": "COc1ccccc1/C=C/C(=O)OCC(=O)NC1CCCCCC1", "inhibition": "1.81%"}
{"smiles": "O=C(CSc1nc(O)c(Cc2ccccc2)c(=O)[nH]1)Nc1nc2c(s1)CCCC2", "inhibition": "-3.09%"}
{"smiles": "Cc1ccc(NC(=O)C(C)Sc2nnc(C3CC3)n2C2CC2)cc1S(=O)(=O)N1CCOCC1", "note": "(configuration not stated)", "inhibition": "5.95%"}
{"smiles": "Fc1cc(Br)ccc1NC(=S)Nc1cccnc1", "inhibition": "-1.64%"}
{"smiles": "COc1ccc(-c2cc(-c3nnc(SCC(=O)Nc4cccc5ccccc45)n3N)[nH]n2)cc1", "inhibition": "-2.51%"}
{"smiles": "CCCC[C@@H]1CN=C(N)N1CCCC", "inhibition": "8.04%"}
{"smiles": "CCC(C)C(N=C1NS(=O)(=O)c2ccccc21)C(=O)N1CCC(C)CC1", "note": "(configuration not stated)", "inhibition": "-0.06%"}
{"smiles": "COC(=O)C1=C(C)N(Cc2cccc(C(F)(F)F)c2)C(=NCc2ccccc2)NC1c1ccccc1C(F)(F)F", "note": "(configuration not stated)", "inhibition": "18.8% (active)"}
{"smiles": "O=[N+]([O-])c1ccc2c(c1)C(O)n1nc(-c3ccccc3)nc1S2", "note": "(configuration not stated)", "inhibition": "5.85%"}
{"smiles": "Cn1c(=O)c2c(nc(NCc3ccccc3)n2CC(N)=O)n(C)c1=O", "inhibition": "-2.6%"}
{"smiles": "COc1ccc(N2CCN(CCNS(=O)(=O)c3ccc([N+](=O)[O-])cc3)CC2)cc1", "inhibition": "-4.76%"}
{"smiles": "CC1CCCCN1C(=O)Cn1c(=O)oc2cc(S(=O)(=O)N3CCCCC3)ccc21", "note": "(configuration not stated)", "inhibition": "-1.44%"}
{"smiles": "Nc1ncnc2c1ncn2[C@@H]1O[C@H](C(=O)N[C@@H](CCc2ccccc2)C(=O)NCC(=O)N2CCOCC2)[C@@H](O)[C@H]1O", "inhibition": "-1.68%"}
{"smiles": "O=C(Nc1ccccc1N1CCN(C(=O)c2ccccc2)CC1)c1ccco1", "inhibition": "-1.42%"}
{"smiles": "COc1ccccc1NC(=S)N1CCN(C(c2ccccc2)c2ccccc2)CC1", "inhibition": "-6.34%"}
{"smiles": "CCOC(=O)C1CCN(c2c(Nc3cc(C)cc(C)c3)c(=O)c2=O)CC1", "inhibition": "-4.56%"}
{"smiles": "CN(CC(=O)Nc1ccccc1[N+](=O)[O-])Cc1ccc(Br)cc1", "inhibition": "1.93%"}
{"smiles": "CC1(C)CC(N2CCN(C(c3ccccc3)c3ccccc3)CC2)=CC(=[N+]2CCCCC2)C1", "inhibition": "20.5% (active)"}
{"smiles": "Cc1cc(NS(=O)(=O)c2ccc(NC(=O)CSc3nnc(SCc4ccc(F)cc4)s3)cc2)nc(C)n1", "inhibition": "1.56%"}
{"smiles": "CC(C)C[C@H]1CN=C(Nc2ccccc2)N1CC1CCCCC1", "inhibition": "4.52%"}
{"smiles": "CC1CCCCC12NC(=O)N(CC(=O)N1CCN(c3ccccc3)CC1)C2=O", "note": "(configuration not stated)", "inhibition": "-1.93%"}
{"smiles": "COC(=O)C1=C(C)N(Cc2ccccc2)C(=NCCCOC(C)C)N[C@H]1c1ccccc1", "inhibition": "8.47%"}
{"smiles": "CC1=C(C(=O)N(C)C)C(c2ccccc2OC(F)F)NC(=O)N1", "note": "(configuration not stated)", "inhibition": "-1.25%"}
{"smiles": "O=C(Nc1ccon1)c1nc[nH]c1C(=O)NCc1ccccc1", "inhibition": "5.43%"}
{"smiles": "Cc1c(CCC(=O)N[C@@H](CC(C)C)C(=O)O)c(=O)oc2c(C)c3oc4c(c3cc12)CCCC4", "inhibition": "0.56%"}
{"smiles": "Cc1ccc(Nc2nc(N)nc(CN3CCN(Cc4ccccc4)CC3)n2)cc1Cl", "inhibition": "-4.51%"}
{"smiles": "O=C1CC(N2CCN(C(c3ccccc3)c3ccccc3)CC2)C(=O)N1", "note": "(configuration not stated)", "inhibition": "4.81%"}
{"smiles": "COc1ccc(S(=O)(=O)N2CCOCC2)cc1NC(=O)CC1CC2CCC1C2", "note": "(configuration not stated)", "inhibition": "-2.41%"}
{"smiles": "O=C(CSc1nc2ccccc2nc1N1CCCCC1)N1CCN(S(=O)(=O)c2cccc([N+](=O)[O-])c2)CC1", "inhibition": "-1.26%"}
{"smiles": "O=C(NC1CCCCC1)C1CCCN(S(=O)(=O)c2ccc(Br)s2)C1", "note": "(configuration not stated)", "inhibition": "1.07%"}
{"smiles": "O=C(CN1CCN(c2ccccn2)CC1)NCc1cccs1", "inhibition": "-2.97%"}
{"smiles": "O=C(N/N=C/c1cccc([N+](=O)[O-])c1)c1ccncc1", "inhibition": "7.99%"}
{"smiles": "COc1ccc(N(Cc2ccc(N(C)C)cc2)C(=O)c2ccc(S(C)(=O)=O)cc2)cc1", "inhibition": "-9.41%"}
{"smiles": "Cc1ccc(NC(=O)CN(C)C(=O)COC(=O)C(C)(C)Oc2ccc(Cl)cc2)cc1", "inhibition": "1.09%"}
{"smiles": "CSc1ccc(C=Nn2c(-c3ccc(F)cc3)n[nH]c2=S)cc1", "inhibition": "-3.89%"}
{"smiles": "C=CCn1c(=S)[nH]c2scc(-c3ccco3)c2c1=O", "inhibition": "20.5% (active)"}
{"smiles": "Cc1sc2ncn(CC(=O)NCCN(C)C)c(=O)c2c1S(=O)(=O)N1CCC(C)CC1", "inhibition": "-1.59%"}
{"smiles": "CC(=O)N(CN1C(=O)C2C3C=CC(C3)C2C1=O)c1cccc(Cl)c1", "note": "(configuration not stated)", "inhibition": "-2.46%"}
{"smiles": "Cc1ccc(NC(=O)Cn2cccc2C2=NC(c3ccccc3)CO2)c(C)c1", "note": "(configuration not stated)", "inhibition": "-0.96%"}
{"smiles": "O=C(CCCCCN1C(=O)C2C3C=CC(C3)C2C1=O)Nc1ccccn1", "note": "(configuration not stated)", "inhibition": "-1.93%"}
{"smiles": "CCCn1c(CCNc2nc(-c3ccc(OC)cc3)cs2)nc2ccccc21", "inhibition": "1.63%"}
{"smiles": "CC1CN(CC(=O)NC(C)c2ccccc2)CC(C)O1", "note": "(configuration not stated)", "inhibition": "1.72%"}
{"smiles": "N#Cc1ccc(C2N=C(c3ccccc3)NO2)cc1", "note": "(configuration not stated)", "inhibition": "9.48%"}
{"smiles": "O=C(O)c1ccc(S(=O)(=O)N2CCOCC2)o1", "inhibition": "0.79%"}
{"smiles": "Cc1ccc2c(CN3CCN(S(=O)(=O)c4ccccc4C(F)(F)F)CC3)cc(=O)oc2c1", "inhibition": "6.44%"}
